Data on 32 compounds can be found in ChEMBL document CHEMBL1157539, “Thousands of chemical starting points for antimalarial lead identification” (Nature, 2010).

Format in all cases: functional
Assay [1] has as its system Plasmodium falciparum. The assay is described as follows: GSK_TCMDC: Inhibition of Plasmodium falciparum 3D7 in whole red blood cells, using parasite LDH activity as an index of growth. Test compounds present at 2uM.
Assay [2] has as its system Plasmodium falciparum. The assay is described as follows: GSK_TCMDC: Inhibition of Plasmodium falciparum Dd2 in whole red blood cells, using parasite LDH activity as an index of growth. Test compounds present at 2uM.
For assay [3], the system named is HepG2. The assay is described as follows: GSK_TCMDC: Percent inhibition of human HepG2 cell line. Test compounds present at 10uM.

Molecules are shown by their SMILES.

`CN(C)Cc1ccc(-c2cc3c(-c4ccc(CN(C)C)cc4)ccnc3[nH]2)cc1.O=C(O)C(F)(F)F`: the Inhibition is recorded as 100% in assay [1], 96% in assay [2] and 86% in assay [3].

Turning to `CCc1c(CCNCCCC(C)CCNCCc2ccc(OC)c(OC)c2CC)ccc(OC)c1OC.Cl` (stereo unspecified), the Inhibition in assay [1] was found to be 100%; in assay [2] it was 27%; in assay [3], 99%.

For `CCCCCN1CCC(CNS(=O)(=O)c2ccc(C(=O)Nc3cccc(C(F)(F)F)c3)cc2)CC1.O=C(O)C(F)(F)F`, the Inhibition in assay [1] was found to be 98%; in assay [2], 13%; in assay [3], 13%.

For the compound `Cl.N=c1c2c(n(Cc3ccccc3)c3c1CCC3)CCCC2`, the results for the Inhibition in assay [1], in assay [2] and in assay [3] were 86%, 39% and 4%, respectively.

As to `O=C(NC1CCCC1)c1cc2c(=O)n3ccccc3nc2[nH]/c1=N/CCc1ccccc1`, the Inhibition in assay [1] turned out to be 100%; in assay [2], 61%; in assay [3] it was 19%.

On to `Fc1ccc2c(NN=CC=Cc3ccccc3)ccnc2c1`, for which the Inhibition in assay [1] worked out at 100%; in assay [2], 98%; in assay [3], 0%.

As to `CCOC(=O)c1cnc2c(OC)cc(OC)c(Cl)c2c1Nc1ccccc1`, the Inhibition in assay [1] was 99%; in assay [2] it was 100%; in assay [3], 13%.

Regarding `O=C(O)C(F)(F)F.O=C1OC(c2ccccc2)(c2ccccc2)CN1CC1CCN(Cc2ccc(O)c(Cl)c2)CC1`, the Inhibition in assay [1] is recorded as 98%; in assay [2], 90%; in assay [3], 26%.

For `CCCCCn1c(Sc2ccc(C#N)c([N+](=O)[O-])c2)nnc1-c1ccc(OC)cc1`, the Inhibition in assay [1] stood at 88%; in assay [2], 44%; in assay [3], 8%.

As to `CO/C(=C\C=C\c1cc2cc(Cl)c(Cl)cc2[nH]1)C(=O)NCCN1CCCCC1`, the Inhibition in assay [1] is 81%; in assay [2], 86%; in assay [3], 16%.

Regarding `Fc1ccc2[nH]c(-c3ccc(-c4ccc(CNCC5CCCO5)cc4)s3)nc2c1.O=C(O)C(F)(F)F` (stereo unspecified), the Inhibition came to 100% in assay [1], 99% in assay [2] and 30% in assay [3].

Turning to `OCCN1CCN(c2ccc(Nc3ccnc4cc5ccccc5cc34)cc2)CC1`, the figures for the Inhibition in assay [1], in assay [2] and in assay [3] were 100%, 100% and 98%, respectively.

For `Cl.O=C(c1ccc(Cl)c(Cl)c1)N1CCc2c([nH]c3ccccc23)C1CN1CCCC1` (stereo unspecified), the Inhibition in assay [1] came to 94%; in assay [2], 16%; in assay [3] it was 83%.

In the case of `CC(=O)N(C)C1CCN(Cc2cccc(-c3ccc(-c4nc5cc(C(F)(F)F)ccc5[nH]4)cc3)c2)C1.O=C(O)C(F)(F)F` (stereo unspecified), the Inhibition is 100% in assay [1], 94% in assay [2] and 31% in assay [3].

With `CC(C)CN(C)c1ncnc2c1nc(-c1cncc(C#N)c1)n2CCNCc1ccccc1.O=C(O)C(F)(F)F`, the results for the Inhibition in assay [1], in assay [2] and in assay [3] were 86%, 2% and 4%, respectively.

Consider `Nc1ncc(-c2cc3ccccc3o2)c(N)n1`, for which the values for the Inhibition in assay [1], in assay [2] and in assay [3] were 81%, 2% and 0%, respectively.

For `COc1ccc2nccc([C@@H](O)CN3CCC(NC(=O)c4cccc(-c5cc(C)no5)c4)CC3)c2c1`, the Inhibition in assay [1] was determined as 93%; in assay [2], 89%; in assay [3] it was 19%.

As for `C=CC[C@H](C[C@H](O)[C@H](Cc1ccccc1)NC(=O)c1nn(-c2ccccc2)nc1C)C(=O)NC1CCCCC1`, the values for the Inhibition in assay [1], in assay [2] and in assay [3] were 94%, 3% and 6%, respectively.

`CC(=O)Nc1[nH]c(-c2ccccc2)nc1C(N)=O`: the Inhibition in assay [1] is 99%; in assay [2], 0%; in assay [3], 10%.

On to `CN1CCN(c2ccnc3ccc(NC(=O)Cc4cccc(Cl)c4Cl)cc23)CC1`, for which the figures for the Inhibition in assay [1], in assay [2] and in assay [3] were 100%, 64% and 8%, respectively.

On to `CCOc1ccc(C(C)NC(=O)c2cc(Cl)ccc2OC)cc1OCC` (stereo unspecified), for which the Inhibition amounted to 100% in assay [1], 99% in assay [2] and 0% in assay [3].

For `Cc1cc(N)nc2ccc(-c3ccc(CN)cc3)cc12`, the figures for the Inhibition in assay [1], in assay [2] and in assay [3] were 100%, 93% and 4%, respectively.

Take `Cc1cccc(C)c1CNc1cccc(-c2nc(C)c(C)[nH]2)c1.Cl`: the results for the Inhibition in assay [1], in assay [2] and in assay [3] were 99%, 44% and 58%, respectively.

Regarding `CCN(CC)CCCC(C)Nc1c2ccccc2nc2ccc3ccccc3c12.Cl` (stereo unspecified), the figures for the Inhibition in assay [1], in assay [2] and in assay [3] were 100%, 89% and 24%, respectively.

For the compound `CCOc1cccc(C(=O)Nc2nonc2-c2ccc(OC)c(OC)c2)c1`, the Inhibition in assay [1] is listed as 92%; in assay [2], 95%; in assay [3] it was 11%.

As for `Br.CC1(C)NC(N)=NC(=N)N1OCCCSc1ccccc1`, the Inhibition is listed as 93% in assay [1], 94% in assay [2] and 69% in assay [3].

As for `N#Cc1cc(C(=O)c2cc(Cl)ccc2O)cn(-c2cccc(C(F)(F)F)c2)c1=O`, the values for the Inhibition in assay [1], in assay [2] and in assay [3] were 87%, 7% and 0%, respectively.

Take `COc1ccc2nccc([C@@H](O)CN3CCC(NC(=O)C(=O)c4c[nH]c5c(C)cccc45)CC3)c2c1`: the values for the Inhibition in assay [1], in assay [2] and in assay [3] were 100%, 94% and 17%, respectively.

Take `CC(Oc1ccc(Cl)cc1)C(=O)Nc1cc(C(F)(F)F)ccc1N1CCOCC1` (stereo unspecified): the Inhibition in assay [1] stood at 97%; in assay [2], 97%; in assay [3], 14%.

Take `COc1cc2c(=O)c(Cc3ccc(Cl)cc3)c(C)[nH]c2cc1F`: the figures for the Inhibition in assay [1], in assay [2] and in assay [3] were 85%, 28% and 13%, respectively.

`CCCCCCCCNCCCSCCCNCCCCCCCC.Cl`: the Inhibition was determined as 97% in assay [1], 47% in assay [2] and 63% in assay [3].

Regarding `COc1ccc2nccc(N/N=C/c3ccc([N+](=O)[O-])cc3)c2c1`, the Inhibition in assay [1] is on record as 100%; in assay [2] it was 68%; in assay [3], 9%.

What is called Inhibition is the change of the read-out against control, counted positive when it falls. Higher therefore signals a response far below the control.
